# Results as given in publication PMC5540273 (PLoS ONE, 2017).
# Tested on: T1, OSR1
# T1 construct: gene OXSR1
# Details: concentration: 1 μM, replicates: in singlicate; n = 1
# 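Note: KINOMEscan kinase panel screen.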
row,SMILES,%Inh [%]
1,Cl.NC(=O)c1cccc(Nc2nccc(Nc3ccc(Oc4c(Cl)cccc4Cl)c(Cl)c3)n2)c1 [GW659009],15
2,COc1ccc(CNC(=O)NC2CCN(c3ccnc(Nc4ccc(F)cc4)n3)CC2)cc1 [GSK1379788],0
3,COc1ccc(Nc2nccc(NCCNC(=O)c3cc4ccccc4s3)n2)cc1 [GSK1379896],10
4,O=c1[nH]cc(-c2ccc(N3CCOCC3)cc2)c2sc(-c3cn[nH]c3)cc12 [GSK2276055],1

# Tested on: PAK1
# Details: concentration: 1 μM, replicates: in singlicate; n = 1
row,SMILES,%Inh [%]
1,Cl.c1ccc(-c2ccc3c(Nc4ccc5[nH]ccc5c4)ccnc3c2)nc1 [GW440138],0
2,O=C(Nc1ccccc1F)NC1CCN(c2ccnc(Nc3ccc(F)cc3)n2)CC1 [GSK1379800],1
3,Cc1cccc(NC(=O)Nc2ccc(Oc3ncnc4ccn(C)c34)cc2)c1,0
4,COc1cccc(C2=C(Nc3ccc(Cl)c(C(=O)O)c3)C(=O)NC2=O)c1 [SB-390769],30
5,COc1cccc(-c2ccc3c(NC(=O)C4CC4)n[nH]c3n2)c1 [SB-710903],0
6,CN1CCN(CCCNc2nccc(-c3c(-c4ccc(F)cc4)nn4cc(C(F)(F)F)ccc34)n2)CC1 [GW621581],8
7,COCCOCCOc1cc2ncc3c4ccc(C#N)cc4[nH]c3c2cc1OC,18
8,O=C(Nc1cccc(-c2nn3ncccc3c2-c2ccnc(Nc3ccccc3)n2)c1)c1c(F)cccc1F [GSK198271],24
9,c1ccc(-c2n[nH]cc2Nc2ccnc3ccccc23)nc1 [GW694077],6
10,COC(=O)Nc1nc2ccc(Oc3ccc(NC(=O)Nc4cc(C(F)(F)F)ccc4F)cc3)cc2n1C.Cl [GW692089],0
11,Cn1cc(-c2ccc3c(c2)CCN3C(=O)Cc2cccc(Cl)c2)c2c(N)ncnc21 [GSK2606590],17
12,CC(C)(C)c1ccc2nccc(Nc3cccc(O)c3)c2c1 [GW856795],0
13,COc1cc(Nc2nccc(N3CCC(NC(=O)Nc4cccc(C(C)=O)c4)C3)n2)cc(OC)c1OC (centres unmarked) [GSK1379753],0
14,O=C(Nc1n[nH]c2nc(-c3ccc(O)cc3)ccc12)C1CC1 [SB-710363],0
15,c1ccc(-c2cnc3nccnn23)cc1 [AH20685],13
16,CN(C)Cc1ccc(-c2ccc3c(Nc4ccc(Oc5ccccn5)cc4)ccnc3c2)o1 [GW567148],0
17,NCCCC(NC(=O)c1cc(Br)c(-c2ccnc3[nH]ccc23)s1)c1ccccc1.O=C(O)C(F)(F)F.O=C(O)C(F)(F)F (centres unmarked) [GSK1287544],2
18,CCS(=O)(=O)c1ccc(OC)c(Nc2nccc(-c3c(-c4cccc(NC(=O)c5c(F)cccc5F)c4)nn4ncccc34)n2)c1 [GSK326180],0
19,CCn1c(-c2nonc2N)nc2c(C#CC(C)(C)O)ncc(OCCCCN)c21.O=C(O)C(F)(F)F.O=C(O)C(F)(F)F [GSK507274],81

row,SMILES,%Inh [%]
1,Cl.Cl.NCC(NC(=O)c1cc(-c2ccccc2)c(-c2ccnc3[nH]ccc23)s1)c1ccccc1 (centres unmarked) [GSK1321561],4
2,Clc1ccc(-c2nn3ncccc3c2-c2ccnc(Nc3ccc4c(c3)OCCO4)n2)cc1 [GW829116],0
3,Cc1ccc(C)c(NC(=O)NC2CCN(c3ccnc(Nc4ccc(F)cc4)n3)C2)c1 (centres unmarked) [GSK1379720],4
4,CN1CCN(Cc2cccc(-c3ccc4c(Nc5ccc(Oc6ccccc6)cc5)ccnc4c3)c2)CC1 [GW578342],16
5,O=C(O)C(F)(F)F.O=C(O)C(F)(F)F.O=c1[nH]ccc2nc(N[C@@H]3CCCNC3)nc(Nc3ccc(S(=O)(=O)N4CCOCC4)cc3)c12 [GSK2177277],99.9
6,COc1cc(Nc2nccc(-c3c(-c4cccc(NC(=O)c5c(F)cccc5F)c4)nn4ncccc34)n2)cc(OC)c1OC [GSK327238],70
7,O=C(NC1CCN(c2ccnc(Nc3ccc(F)cc3)n2)C1)c1cc2ccccc2s1 (centres unmarked) [GSK1379716],18
8,Cl.c1ccc(-c2ccc3c(Nc4ccc5[nH]ncc5c4)ccnc3c2)nc1 [GW440137],10
9,COc1cc(Nc2ncc3c(C)nc(-c4cc5ccccc5[nH]4)n3n2)cc(OC)c1OC [GW869516],5
10,CCCCc1nn2ncccc2c1-c1ccnc(Nc2ccc(N3CCN(C)CC3)cc2)n1 [GW684941],23
11,C[C@@H](Oc1cc(-n2cnc3cc(-c4ccnc(NCCS(C)(=O)=O)c4)ccc32)sc1C(N)=O)c1ccccc1Cl [GSK907232],6
12,O=C(Nc1cccc(-c2nn3ccccc3c2-c2ccnc(Nc3cccc(F)c3)n2)c1)c1c(F)ccc(F)c1Cl [GSK357952],0
13,CCc1ccc(-c2ccc3c(c2)-c2c(cnn2C)S(=O)(=O)N3C)cc1,0
14,O=C(Nc1cccc(-c2nn3ccccc3c2-c2ccnc(Nc3cccc(C(F)(F)F)c3)n2)c1)c1c(F)cccc1F [GSK292658],9
15,Cl.NC(=O)c1cccc(Nc2nccc(Nc3ccc(Oc4c(Cl)cccc4Cl)c(Cl)c3)n2)c1 [GW659009],34
16,COc1ccc(CNC(=O)NC2CCN(c3ccnc(Nc4ccc(F)cc4)n3)CC2)cc1 [GSK1379788],0
17,COc1ccc(Nc2nccc(NCCNC(=O)c3cc4ccccc4s3)n2)cc1 [GSK1379896],7
18,O=c1[nH]cc(-c2ccc(N3CCOCC3)cc2)c2sc(-c3cn[nH]c3)cc12 [GSK2276055],8
